Test results taken from PubChem BioAssay (NCATS).
Records with an inconclusive call do not appear. Activity calls are given as the source filed them. Calls follow the shape of the dose curve; as a rule, active = well fitted cell-killing curve with a large enough effect; inconclusive = small, poorly fitted or top-dose-only effect, or effect the other way; inactive = no such curve, though single readings can be large or run the other way.

Assay: Viability qHTS for spleen associated tyrosine kinase inhibitor (SYKi) naive MV4-11 cells (AID 1963823); also: nearly all actives have a fitted effect of over 40% in size
Conditions: MV4-11 AML viability, CellTiter-Glo luminescence, 72 h; series mostly up to 45 µM; viability (% of control): at the top concentration
In short: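 CellTiter-Glo luminescence, 10 min room-temperature incubation, gave viability. Cells: naive MV4-11 (500/well), treated 72 hr at 37 C, 5% CO2.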
Potency is read from the fitted curve at half-maximal effect.

SMILES	viability (% of control)	Potency
Cc1cc2c(c(=O)o1)C=C1CC[C@H]([C@H](C)Cn3cnc(=N)c4[nH]cnc43)C[C@@H]1O2	93.4% (inactive)	
CC1C(=O)OCC2=CC[N+]3([O-])CCC(OC(=O)C(C)(O)C1(C)O)C23 (stereo not drawn)	83.7% (inactive)	
Cc1cc(C)nc(SCC(=O)Nc2ncc(Cc3cccc4ccccc34)s2)n1		7.31 µM (active)
CNCCC=C1c2ccccc2CCc2ccccc21		11.6 µM (active)
C[C@@H]1O[C@@H](O[C@H]2[C@H](O)[C@@H](C(=O)O)O[C@@H](O[C@H]3CC[C@@]4(C)C(CC[C@]5(C)C4CC=C4C6CC(C)(C)CC[C@]6(C(=O)O)CC[C@]45C)C3(C)C)[C@@H]2O[C@@H]2O[C@H](CO)[C@@H](O)[C@H](O)[C@H]2O)[C@H](O)[C@H](O)[C@H]1O (stereo partly drawn)	72.6% [at 9.25 µM] (inactive)	
OC[C@H]1O[C@@H](OC/C=C/c2ccc(O)cc2)[C@H](O)[C@@H](O)[C@@H]1O	79.7% (inactive)	
CC[C@H]1OC(=O)[C@H](C)C(=O)[C@H](C)[C@@H](OC2O[C@H](C)C[C@H](N(C)C)[C@H]2O)[C@@H](C)C[C@@H](C)C(=O)/C=C/[C@]1(C)O (stereo partly drawn)	63.5% [at 17.3 µM] (inactive)	
COC(=O)C12C(=O)C(C)=C(O)C1(C)C(C)=CC1C3(CO)CCC(O)C(C)(C)C3CCC12C (stereo not drawn)	75.1% [at 17.3 µM] (inactive)	
CC1=C(C)C(=O)OC(C(C)C2C(O)CC3C4C5OC5C5(O)CC(OC6OC(CO)C(O)C(O)C6O)CC(O)C5(C)C4CCC32C)C1 (stereo not drawn)	67.5% [at 17.3 µM] (inactive)	
CCN(CC)C(C)CN1c2ccccc2Sc2ccccc21 (stereo not drawn)	64.8% (inactive)	
COc1cc([C@H]2OC[C@]3(OC(C)=O)[C@@H](c4ccc(O[C@@H]5O[C@H](CO)[C@@H](O)[C@H](O)[C@H]5O)c(OC)c4)OC[C@H]23)ccc1O	80.8% [at 17.3 µM] (inactive)	
C=C1C(OC(C)=O)C(=O)C2C(C)(C)C(O)CCC2(C)C1CC(OC(C)=O)/C(C)=C/COC(C)=O (stereo not drawn)	68.8% [at 17.3 µM] (inactive)	
CC1=C[C@H](O)[C@H]2C(C)(C)CCC[C@]2(C)[C@@]1(O)CO	62.8% (inactive)	
CC1(C)SC2C(NC(=O)[C@H](NC(=O)N3CCNC3=O)c3ccccc3)C(=O)N2C1C(=O)O (stereo partly drawn)	90.2% (inactive)	
O=C(Cc1ccccc1)OC[C@H]1O[C@H](O[C@H]2O[C@H](CO)[C@@H](O)[C@H](O)[C@H]2O)[C@H](O)[C@@H](O)[C@@H]1O	92.2% [at 17.3 µM] (inactive)	
O=C1O[C@H](C(O)CO)C(=O)C1=O (stereo partly drawn)	102% (inactive)	
COC(=O)[C@H](O)[C@H]1C(C)(C)[C@H](OC(=O)C(C)C)[C@@]2(O)C(=O)[C@]1(C)C1CC[C@]3(C)C(CC(=O)O[C@H]3c3ccoc3)[C@]13O[C@@H]32 (stereo partly drawn)	47.6% [at 17.3 µM] (inactive)	
CC1(C)OC(=O)C(OCC2CC2)=C1c1ccc(S(C)(=O)=O)cc1	69.5% (inactive)	
O=C(CC12CC3CC(CC(C3)C1)C2)Nc1cccc2nc(NCCNCCO)ccc12		18.6 µM (active)
Cc1cc(C(=O)N2Cc3cnn(C)c3Nc3ccccc32)ccc1CNC(=O)N1CCC[C@H]1C(=S)N1CCCN(C)CC1	78.4% (inactive)	
C/C=C1\[C@H](OC2OC(COC3OC(CO)C(O)C(O)C3O)C(O)C(O)C2O)OC=C(C(=O)OC)[C@H]1CC(=O)OCCc1ccc(O)cc1 (stereo partly drawn)	85.3% [at 17.3 µM] (inactive)	
Cc1c[nH]c2nccc(Oc3c(F)cc(Nc4cc(Cl)nc(N)n4)cc3F)c12		0.517 µM (active)
COc1cc(C(=O)OCC2=CCC3C(C(=O)O)=COC(O[C@@H]4O[C@H](CO)[C@@H](O)[C@H](O)[C@H]4O)C23)ccc1O (stereo partly drawn)	103% [at 17.3 µM] (inactive)	
COc1ccc(Oc2c(Cl)cnn(-c3cc(C)cc(C)c3)c2=O)cc1		2.31 µM (active)
CC(C)(O)C(O)C(=O)OCc1ccc(O[C@@H]2O[C@H](CO)[C@@H](O)[C@H](O)[C@H]2O)cc1 (stereo partly drawn)	87% [at 17.3 µM] (inactive)	
CN1CC[C@@H](c2c(O)cc(O)c3c(=O)cc(-c4ccc(C(F)(F)F)cc4Cl)oc23)[C@@H]1CO		16.4 µM (active)
C[C@@H]1O[C@@H](O[C@@H]2[C@@H](O)[C@H](O[C@@H]3[C@@H](O)[C@@H](O)[C@H](O[C@H]4[C@H](OC(=O)[C@]56CCC(C)(C)C[C@H]5C5=CCC7[C@@]8(C)C[C@H](O)[C@H](O[C@@H]9O[C@H](C(=O)O)[C@@H](O)[C@H](O)[C@H]9O)[C@@](C)(CO)C8[C@H](O)C[C@@]7(C)[C@]5(C)CC6)OC[C@H](O)[C@@H]4O)O[C@H]3C)OC[C@H]2O)[C@H](O)[C@H](O)[C@H]1O (stereo partly drawn)	78.4% [at 9.25 µM] (inactive)	
CC1(C(=O)O)CCCC2(C)C3=CCC4CC3(CCC12)CC4CO (stereo not drawn)	80.2% (inactive)	
